Screens: PubChem BioAssay, National Center for Advancing Translational Sciences (NCATS)
Sampled rows, rich in hits. Any-hit rate of the full collection: about 2.9%.
SNCA viab count: GF-AFC viability counterscreen for inhibitors of alpha-synuclein gene (SNCA) expression; Potency, µM (series often up to 57.1 µM), most hits filed as cytotoxic; AID 1671193, 2021; HEK-293-SNCA-luc viability, GF-AFC fluorescence, 24 h; 0.12% of 150,000 active; also: nearly all actives have a fitted effect of over 30% in size
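Cytotoxicity counterscreen: after 24 h compound treatment of genome-edited SNCA-luciferase HEK-293 cells, live-cell protease substrate GF-AFC read by fluorescence after 30 min; activity scaled between DMSO (0%) and medium-only (-100%), curves Hill-fitted.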
IP6K1 inhibitor: Primary qHTS assay for small molecule inhibitors of Inositol hexaphosphate kinase 1 (IP6K1) | Inositol hexakisphosphate kinase 1 (Homo sapiens), Q92551 | IP6K1 kinase, ADP-Glo luminescence, 2 h; hits give low values | activity change, % (series mostly up to about 58 µM) | 0.81% of 140,000 active | AID 1645851, 2021; in the data active = activity change below about -25%
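ADP-Glo luminescence measures ADP made by human IP6K1 during a 2 h RT reaction with ATP/IP6 (mix at 1.3 mM/130 uM); top library doses 57.5 and 19.1 uM final.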
SNCA expr inhib: Primary qHTS assay for inhibitors of alpha-synuclein gene (SNCA) expression | HEK-293 SNCA-luciferase knock-in, luminescence, 24 h | Potency, µM (top dose mostly 57.2 µM), actives largely listed as inhibitors | 0.17% of 140,000 active; also: nearly all actives have a fitted effect of over 45% in size
KDM5B inhibitor: Primary screen for KDM5B Histone Demethylases FDH-coupled qHTS; Lysine-specific demethylase 5B (Homo sapiens), Q9UGL1; KDM5B demethylase, FDH-coupled NADH fluorescence (FDH is formaldehyde dehydrogenase); Potency, µM (titrated, usually from 57.7 µM), actives largely listed as inhibitors; 2.6% of 220,000 active; AID 1347165, 2019; also: nearly all actives have a fitted effect of over 70% in size
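Measured: NADH fluorescence change, 30 min, RT. System: KDM5BΔAP 200 nM final, H3K4me3 peptide, α-KG, Fe(II), ascorbate, NAD⁺ plus FDH, pH 7.5 HEPES. Compounds: titrated, 10 min pre-incubation with enzyme.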
Numbers stand for hits; n = inactive; u = inconclusive; x = no result given; ! = not confirmed by another sample; [ ] = dose if it differs, or a comment. Unless noted, calls follow the shape of the dose curve; as a rule, active = well fitted curve in the direction sought with a large enough effect; inconclusive = small, poorly fitted or top-dose-only effect, or another doubt; inactive = no such curve, though single readings can be large; an effect the other way counts as inactive or inconclusive.

SMILES	SNCA viab count	IP6K1 inhibitor	SNCA expr inhib	KDM5B inhibitor
CCS(=O)(=O)c1ncc(Cl)c(C(=O)NCc2ccc(OC)cc2)n1	u	n	22µM	n
COc1ccc(-c2nc(-c3c(C)noc3C)cc3cc(CO)oc23)cn1	n	n	n	35µM
COCC(=O)N(C1CCOCC1)C1CCN(S(=O)(=O)c2cccc(F)c2)CC1	n	n	n	n
CCNC(=O)c1cc(NC(=O)CC)cc2nc(C)ccc12	n	n	n	20µM
Cc1cc(C)n2nc(C(=O)N3CCCC4(CNC(=O)O4)C3)cc2n1 (centres undefined)	n	n	u	25µM
COC(=O)[C@@H]1Cc2c([nH]c3ccccc23)[C@H]2C[C@@H](NC(C)C)C[C@@H](c3ccccc3)N21	u	n	n	11.2µM
CN(C)CC(=O)N1C[C@@H]2C[C@H](C1)c1ccc(-c3ccccc3CN3CCOCC3)c(=O)n1C2	n	n	n	18µM
O=C(O)CC1(O)C(=O)Nc2cc(Br)ccc21 (centres undefined)	x	x	x	n
O=C(Cc1cccs1)N1CCC2(CC1)N=C(c1ccc(Cl)cc1)NO2	n	n	u	25.1µM
CC(C)NC(=O)c1nc(-c2ccccc2)c2ccccn12	n	n	n	n
O=C(Nc1cccc(C(F)(F)F)c1)c1nc2c(o1)CCN(Cc1ccc(F)cc1)CC2	n	n	n	40µM
O=C1NCc2ccccc2CC12CCCN2Cc1cccc(OC(F)(F)F)c1 (centres undefined)	n	n	n	u
CC1=C[C@@H](CNCCN(C)C)[C@H](C(C)C)C[C@H]1Cc1nnc(-c2ccc(C)cc2)o1	n	n	n	n
c1cnc2nc(C3CCCN3)[nH]c2c1 (centres undefined)	n	n	n	12.6µM!
COc1ccccc1-c1onc(C)c1C(=O)NCc1ccccc1C	n	n	n	u
COc1ccccc1-c1ccc(C(=O)N2CCC(C(=O)NCCc3ccc(Cl)cc3)CC2)cc1	n[12.5 µM]	n	n	x
C=C1C(=O)OC2CC(C)C(CCC(C)O)=CCC12 (centres undefined)	u	n	x	x
COc1cccc(-c2nc(C3CC(=O)N(c4ccc(C)cc4)C3)no2)c1 (centres undefined)	n	n	n	n
Cc1cccc2nnc(N3CCN(C(=O)c4ccco4)CC3)n12	n	n	u	22.4µM
Cc1ccccc1OC(=O)c1nc(SCc2ccccc2F)ncc1Cl	u	n	n	n
CC(C)C(=O)N1Cc2ccccc2CC2(CCCN2Cc2ccncc2)C1 (centres undefined)	n	n	n	56µM
Cc1cccc(-c2cccc(CN3CCC(NC(=O)Cc4ccccn4)CC3)c2)c1	n	n	n	x
COCCNc1ncc(-c2cccc(N[S+](C)(=O)[O-])c2)c2c1OCC2	n	n	n	35µM
COc1ccccc1Nc1ncc2c(n1)CN(C(=O)Cc1ccc3c(c1)OCO3)CCN2	n	n	n	u
CNC(=O)C1CCN(C(=O)c2ccc3[nH]c(C)c(C)c3c2)CC1	x	x	x	n
SMILES	SNCA viab count	IP6K1 inhibitor	SNCA expr inhib	KDM5B inhibitor
COc1ccc(N2C(=O)C3(CCCCC3)C2C(=O)NCCN2CCc3ccccc3C2)cc1 (centres undefined)	n	n	n	25µM
COc1ccc(NC(=O)N2CCCC3(C2)Nc2cccnc2NC3=NC2CCCC2)c(C)c1 (centres undefined)	n	n	n	25µM
COc1ccc(-c2cc(C(=O)N3CCN(C(=O)c4ccc(Br)o4)CC3)[nH]n2)cc1	x	x	x	n
O=C(c1ccc(F)cc1)N1CC(c2noc(-c3ccccc3)n2)C1	n	n	n	n
O=C(NC1CCN(c2cc(-c3cccs3)[nH]n2)C1)c1cccs1 (centres undefined)	n	n	n	u
COC[C@@H]1CN(c2cnccn2)C[C@H]1C(=O)NCCc1ccncc1	n	n	n	25µM
O=C(O)C1CCCN(S(=O)(=O)Cc2ccccc2)C1 (centres undefined)	x	x	x	n
CCCc1cc(CN(C)c2nc(CCN)nc3sc(C)c(C)c23)[nH]n1	n	n	n	22µM
COc1ccc(OC)c(CN2CCCn3nc(C)c(-c4cccnc4N4CCOCC4)c32)c1	n	n	n	12.6µM
CC(=O)N1CCN(C(=O)c2cnc(N)nc2-c2ccccc2)CC(O)C1 (centres undefined)	n	n	n	25µM
O=C(NCCCN1CCc2ccccc2C1)c1c(OCC2CC2)cc(=O)n2c1CCCCC2	n	n	n	u
COc1cc(F)ccc1-c1cc(C(=O)NCc2cnn(C)c2)c2c(c1)N(C)CCO2	n	n	n	39.8µM
Cc1ccc(-c2nn(CC(=O)Nc3ccc(C(=O)N(C)C)cc3)c(=O)c3ccccc23)cc1	x	x	x	n
CC1CCN(CCNC(=O)c2cc3cn(C(C)C)cc3s2)CC1	n	n	n	14µM
COc1ccc(C(=O)N[C@H]2COC[C@H]2Cc2cc(C)no2)c(F)c1F	n	n	n	u
COc1cc(F)ccc1-c1cc(C(=O)NCc2ccnc(N)c2)c2c(c1)ncn2C	n	n	n	35.5µM
CC(=O)N1CCN(C(=O)c2nc(N)nc3c2CCCC3)CC(O)C1 (centres undefined)	n	n	n	25µM
CN1CCN(c2ccc(-c3cn(C)c(=O)n4cc(COc5ccnn5C)nc34)cn2)CC1	n	n	n	40µM
Oc1ccc(-c2nc(-c3ccc(F)cc3)c(-c3ccncc3)[nH]2)cc1	u	x	1.36µM!	x
COc1ccc2cc(C(=O)NC3CCN(C(=O)N4CC5CC(C4)[C@H]4CCCC(=O)N4C5)CC3)[nH]c2c1 (some centres undefined)	n	n	n	28µM
Cn1cnc2cc(-c3ccc(N4CCOCC4)cc3)cc(C(=O)NCc3cccnc3)c21	n	n	n	u
COC(=O)C(C#N)c1nc2ccccc2nc1NCCCO (centres undefined)	x	x	x	n
CC(=O)NC(Nc1cc(C(F)(F)F)ccc1Cl)C(Cl)(Cl)Cl (centres undefined)	x	x	x	n
CC(C)CCN1CCN(C(=O)c2ccc(C#N)cc2)CC1	x	x	x	n
CC(C)n1cc(-c2cc(C(=O)N(C)Cc3cccnc3)c3cc(F)ccc3n2)cn1	n	n	n	25µM
Cc1ccc(C(=O)N2CCC(OC3CCN(C)CC3)CC2)s1	n	n	n	n
O=C(NC1CCCc2c1[nH]c1ccccc21)c1n[nH]c2c1CCC2 (centres undefined)	n	n	n	u
COc1ccccc1C(=O)Oc1ccc(C)cc1	x	x	x	n
Cc1cc(=O)n(CC(=O)Nc2ccc(Cl)cc2)c(N2CCc3ccccc3C2)n1	n	n	u	u
